# Lassa entry inh – blocks Lassa virus binding to or entry into cells. Lassa virus pseudotype entry inhibition, cell reporter. hit rate 1.2% among 300,000. Potency, µM (doses to about 37.9 µM), for inactives: at the highest dose activity change, negative = inhibition, hits mostly inhibitors; calls by dose curve; tested in HEK293 cells; further: potency means the concentration at half of the fitted maximal effect; on the % scale 0 is the no-effect control and ±100 the full control effect; nearly all actives have a fitted effect of over 50% in size
# AMA1-RON2 inh – inhibitors of Plasmodium falciparum AMA1-RON2 interaction | AlphaScreen AMA1-biotinylated RON2 peptide binding | Potency, µM (highest dose often 58.2 µM), for the others: at the highest dose activity change, negative = inhibition, most hits filed as inhibitors | hit rate 0.2% among 360,000 | AID 720542; active means well fitted inhibition curve with a large enough effect; inconclusive means small, poorly fitted or top-dose-only effect; inactive means no such curve, though single readings can be large or run the other way;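 further: potency means the concentration at half of the fitted maximal effect; 0% = vehicle wells and -100% = peptide control; nearly all actives have a fitted effect of over 45% in size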
#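 AMA1 (3D7) with his tag at 25 nM final met compounds first, then biotinylated RON2 peptide at 25 nM; detection used donor plus acceptor beads, 10 µg/mL apiece, read by AlphaScreen after 30 min at room temperature.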
# Cycloheximide cs – counter-screen for Shiga toxin inhibitors: cycloheximide protein synthesis inhibition; cell reporter, cycloheximide protein synthesis inhibition counterscreen; hit rate 12% among 300,000; max response, %; in the data active means max response mostly above about 13%, no sharp cut-off; inactive means mostly below about 14%; further: read at 38.3 µM for the half of the compounds with a filed dose; 0% is about no effect
# Marburg entry inh – Marburg virus entry inhibition; Marburg virus pseudotyped entry inhibition, cell reporter; Potency, µM (highest dose often 37.8 µM), without a hit: top-dose activity change, negative = inhibition, hits mostly inhibitors; hit rate 1.8% among 300,000; AID 540276; calls by dose curve; tested in HEK293 cells; further: potency means the concentration at half of the fitted maximal effect; on the % scale 0 is the no-effect control and ±100 the full control effect
# Shiga inhibitor – blocks Shiga toxin action in Vero cells | Vero cells, Shiga toxin protein synthesis inhibition reporter | AID 2315 | inhibition, % at 38.7 µM | hit rate 9.2% among 290,000; in the data active means inhibition mostly above about 28%, no sharp cut-off; inactive means mostly below about 43%; further: 0% is about no effect
# * = called active by the depositor; ? = inconclusive; . = no result given; + = active, no number; [ ] = remark or other dose. Shown is part of a subset that was picked to be rich in hits.
SMILES,Lassa entry inh,AMA1-RON2 inh,Cycloheximide cs,Marburg entry inh,Shiga inhibitor
Cc1ccc(NC(=O)[C@H](NC(=O)[C@@H]2Cc3ccccc3CN2)c2ccccc2)cc1,.,53.5%,25.2*,.,44.7*
O=C(Nc1ccc([N+](=O)[O-])cn1)c1ccc2c(c1)OCO2,25.8%,18.1%,30.9*,?,67.6*
CC(C)c1nnc(NC(=O)C2CCN(C(=O)c3ccco3)CC2)s1,-0.7%[46.1 µM],-2.8%,21.0*,13.5%[46.1 µM],40.4*
Cc1ccc(/C=C/C(=O)Nc2ccc([N+](=O)[O-])cc2)o1,-8.3%,-5.5%,35.5*,18.1%,74.8*
Cc1ccc(-c2nc3ccccc3s2)cc1S(=O)(=O)N1CCCC1,8.8%,32.5%,29.9*,?,43.5
CCCCOC(=O)c1ccc(Nc2ncnc3nc[nH]c23)cc1,3.3%,20.4%,14.3,12.9%,17.0
CCCN1Cc2cccc(C(=O)Nc3ccc4c(c3)OCO4)c2C1=O,-5.0%,2.9%,-1.7,5.5%,-6.7
Cc1ccccc1C(=O)Nc1nnc(S(=O)(=O)N2CCc3ccccc32)s1,6.4%[46.1 µM],.,.,.,.
COC(=O)c1cc2c(s1)-c1ccccc1CC2,2.2%,38.6%,62.2*,3.2%[46.1 µM],+
O=c1ccc2cc3c4c(c2o1)CCCN4CCC3,?,-13.4%,-4.2,-10.1%[46.1 µM],-5.0
Cc1ccc(N2CCN(c3ccc(C)cc3)C2c2cccnc2)cc1,?,-28.0%,19.2*,?,38.1
CCOC(=O)C1(Cc2ccc(OC)cc2)CCN(C(=O)CCn2ccc(C)n2)CC1,-26.8%,-8.1%,-2.2,-1.7%[46.1 µM],11.0
O=C(COC(=O)c1ccc(O)cc1O)c1ccc2c(c1)OCO2,-20.6%,-6.3%,76.2*,-0.2%,92.3*
Nc1ccc(C(=O)Nc2ccco2)cc1,51.0%,-16.9%,23.3,-4.3%[46.1 µM],32.5*
Cc1nn(Cc2ccccc2)c(C)c1C(=O)OCC(=O)c1cc(C)n(CC(F)(F)F)c1C,1.78µM*,-8.7%,1.9,?,22.5
COc1ccccc1N1C(=O)C2C(C(=O)c3ccccc3)=NN(c3ccccc3OC)C2C1=O (stereo not given),-2.3%,14.1%,-1.4,-0.2%,-1.4
COc1cc(/C=C/CNC[C@H]2O[C@@H](n3ccc(=O)[nH]c3=O)[C@H](O)[C@@H]2O)ccc1O,.,4.4%,.,.,.
Cc1ccc(NC(=O)c2cc(-c3ccccc3O)n[nH]2)cc1Cl,15.6%[46.1 µM],18.6%,7.5,8.6%[46.1 µM],17.6
O=S1(=O)CC=C(CSc2nc3ccccc3[nH]2)C1,-8.0%,3.5%,-2.1,13.1%[46.1 µM],10.0
Cc1ccc(C(=O)Nc2ccc3c(c2)OCO3)cc1S(=O)(=O)N1CCOCC1,2.5%,7.5%,29.4*,10.5%,106.6*
Cc1nc(-c2ccc(C(=O)Nc3cc(S(N)(=O)=O)ccc3C)cc2)cs1,.,0.3%,13.7*,.,55.9*
CCCc1nn(C)c(C(=O)Nc2ccc(C(C)(C)C)cc2)c1Cl,-15.7%,10.4%,-1.4,21.2%,4.6
CN(CCO)c1c2c(nc3cc(-c4cccc(F)c4)nn13)CCCC2,0.4%,9.5%,42.1*,-22.6%,45.8
CCOC(=O)c1ccc(NC2=CC(c3ccc(O)c(OCC)c3)N(c3ccc(C(=O)OCC)cc3)C2=O)cc1 (stereo not given),9.8%[46.1 µM],.,.,-6.6%[46.1 µM],.
Cc1nnc(SCC(=O)NC2CCCCC2)n1-c1ccccc1,.,16.3%,.,.,.
SMILES,Lassa entry inh,AMA1-RON2 inh,Cycloheximide cs,Marburg entry inh,Shiga inhibitor
OC(Cc1nc2ccccc2[nH]1)c1ccccc1Cl (stereo not given),9.4%,-3.9%,48.8*,-7.5%,107.5*
O=C(NNC(=O)c1ccccc1Br)c1ccc(Cl)cc1,29.8%,57.6%,5.8,-1.6%,21.0
Cc1ccc(CC(=O)O/N=C(\N)c2ccncc2)cc1,.,17.5%,29.9*,.,59.5
C=CCN1C(=O)c2ccc(C(=O)N3CCN(S(=O)(=O)c4cccc(F)c4)CC3)cc2C1=O,?,13.2%,.,-8.0%,.
Cc1ccc(/C(N)=N/OC(=O)CCCc2ccccc2)cc1,26.4%[46.1 µM],78.6%,56.5*,4.4%[46.1 µM],42.7*
C[C@H](O)C(N)C(=O)O (stereo not given in full),.,.,-3.9,.,-8.7
O=C(NCCc1ccccc1)c1ccc2c(c1)S(=O)(=O)N=C1CCCCCN12,.,0.5%,.,.,.
CCOC(=O)C1=C[C@@H](C2CCCC2)N(S(=O)(=O)c2ccc([N+](=O)[O-])cc2)[C@H]1c1ccccc1,.,-22.8%,.,.,.
CC(OC(=O)Cn1[nH]c(=O)c2ccccc2c1=O)C(=O)Nc1ccccc1[N+](=O)[O-] (stereo not given),-1.5%,12.0%,.,?,.
COc1cccc(N2CCN(C(=O)c3c4c(nc5ccccc35)C(=O)N(C3CCCCC3)C4)CC2)c1,-9.2%[46.1 µM],.,.,.,.
O=C(Nc1ccc(Cl)cc1Cl)c1ccc(Br)o1,2.2%,-5.5%,43.9*,?,78.1*
O=C(N/N=C/c1cn(-c2ccccc2)nc1-c1cc2ccccc2o1)c1c[nH]c2ccccc12,?,2.4%,44.9*,?,133.5*
O=c1c2oc3ccccc3c2n(Cc2cccc(F)c2)c(=O)n1Cc1ccc2c(c1)OCO2,-0.9%[46.1 µM],.,.,.,.
O=[N+]([O-])c1cccc(NN=Nc2ccccc2)c1,.,-14.9%,29.4*,.,39.5*
O=C(Nc1nnc(-c2ccc(Cl)cc2)o1)Nc1ccccc1F,19.0%,13.8%,22.1,13.3%[46.1 µM],34.2*
COc1cc(/C=C(/C(=O)c2cccs2)c2nc3ccccc3[nH]2)ccc1O,?,26.3%,65.7*,4.11µM*,110.8*
COc1ccccc1CNC(=O)CN(C)Cc1ccc(SC)cc1,?,-27.9%,9.8,?,-11.4
CCC(CC)C(=O)Nc1ccc([N+](=O)[O-])cn1,0.1%[46.1 µM],2.0%,-3.1,8.2%[46.1 µM],-10.3
O=C(Cn1c(=O)c2sccc2n(CC(=O)Nc2ccc(Cl)cc2Cl)c1=O)NCCc1ccccc1,2.1%[46.1 µM],.,.,1.7%[46.1 µM],.
CCOC(=O)c1c(C)c(C(=O)Nc2ccccc2)c(C)n1CC,20.4%,-6.8%,24.3*,8.7%,31.5*
Cc1ccc(NC(=O)CSc2ccccc2NC(=O)c2cccc(Cl)c2)cc1Cl,?,-9.2%,-2.4,?,-14.5
CS(=O)(=O)c1nc(-c2ccc(Br)cc2)cc(-c2ccccc2)c1C#N,5.8µM*,5.3%,1.1,?,-10.6
O=C(Nc1ccc2c(c1)OCO2)c1ccc2sc([C@H]3C[C@H](O)[C@@H](CO)O3)nc2c1,.,15.5%,.,.,.
CN(C)C(=O)OC1CNC(C#Cc2cc3ncnc(Nc4ccc(OCc5cccc(F)c5)c(Cl)c4)c3s2)C1 (stereo not given),4.99µM*,.,.,.,.
COc1ccc(CC(=O)OCC(=O)c2ccc(OC)cc2)cc1,-7.4%,-10.2%,-4.3,9.6%,-8.3
SMILES,Lassa entry inh,AMA1-RON2 inh,Cycloheximide cs,Marburg entry inh,Shiga inhibitor
O=C(CSCc1ccco1)N1CCc2ccccc21,-25.5%[46.1 µM],-13.2%,39.5*,7.2%[46.1 µM],105.2*
Cc1cccc(C(=O)OCC(=O)Nc2nccs2)c1,1.1%,-4.3%,19.3*,7.8%,36.2
Cc1cc(=O)oc2cc(NC(=O)C3CCCC3)ccc12,15.3%[46.1 µM],-2.8%,-1.2,?,32.2
Cc1ccc(C)c(C(O)c2ncc(-c3cccc(F)c3)[nH]2)c1 (stereo not given),.,-10.5%,.,.,.
Cc1nn(C)cc1/C=C/C(=O)c1cccs1,4.9%,1.7%,48.2*,?,58.3*
Cc1cc2nc(N3C(=O)CNC3=S)sc2cc1C,?,-5.6%,22.8*,?,20.3
Cc1cc(C)c(OCC(=O)Nc2cccc(O)c2)cc1C,0.3%,-6.4%,28.3*,-0.3%,59.0*
COc1cc(=O)n(C)c2c(OCC(O)C(C)(C)O)cccc12 (stereo not given),.,-10.6%,.,35.5%,.
Cc1ccc(S(=O)(=O)NCC(=O)OC(C(=O)c2ccccc2)c2ccccc2)cc1 (stereo not given),-0.5%,3.16µM*,-1.6,?,6.9
Cc1cccc(C)c1NC(=O)/C(C#N)=C/c1cccs1,-26.7%,-17.4%,-1.0,-7.2%[46.1 µM],-2.0
N/C(=N\OC(=O)Cc1ccccc1)c1ccncc1,-0.1%,2.1%,1.5,5.6%,31.6

# High-throughput results deposited in PubChem BioAssay by National Center for Advancing Translational Sciences (NCATS).
